CHX counter: counter-screen hit for Shiga toxin inhibitors, cycloheximide. cell reporter, cycloheximide protein synthesis inhibition counterscreen. max response, %. actives 12% (n = 300,000); in the data active = max response mostly above about 13%, no sharp cut-off; inactive = mostly below about 14%; also: read at 38.3 µM for the half of the compounds with a filed dose
Pf growth 96h: inhibits malaria parasite growth, 96 h | P. falciparum luciferase reporter growth, 96 h | Potency, µM (top dose mostly 28.7 µM), usual class: inhibitors | actives 6.9% (n = 320,000) | AID 504834
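Compounds incubated with erythrocytes infected by luciferase-expressing P. falciparum (2% hematocrit, 0.05% parasitemia final) for 96 hours, 37 C in 5% CO2. Growth inhibition scored as decreased luciferase luminescence.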
Shiga inhibitor: Shiga toxin inhibition | inhibition, % at 38.7 µM | AID 2315 | Vero cells, Shiga toxin protein synthesis inhibition reporter | actives 9.2% (n = 290,000); in the data active = inhibition mostly above about 28%, no sharp cut-off; inactive = mostly below about 43%
Sm TGR inh: inhibitors of Schistosoma mansoni thioredoxin glutathione reductase; Q962Y6; purified TGR, DTNB reduction, TNB absorbance 405 nm; Potency, µM (top dose mostly 114 µM), hits mostly inhibitors; actives 3% (n = 360,000); also: nearly all actives have a fitted effect of over 60% in size
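First, TGR (20 nM dispensed) and NADPH were mixed with compound. Second, a 15 min room-temperature incubation followed. Third, further NADPH and then DTNB were added to start the reaction. Finally, TNB absorbance was monitored kinetically.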
Pf growth 48h: inhibits P. falciparum growth in the first generation, 48 h. Potency, µM (top dose mostly 28.7 µM), hits mostly inhibitors. actives 5.9% (n = 310,000). AID 504832. P. falciparum luciferase growth in erythrocytes, 48 h
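Firefly luciferase activity from engineered P. falciparum reports growth; inhibitors lower the luminescent signal. Cultures contained 2% hematocrit erythrocytes at 0.1% final parasitemia.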
NS1 inh: influenza NS1 inhibition. Potency, µM (highest dose often 46.1 µM). actives 0.4% (n = 270,000). AID 2326; calls by dose curve; also: actives are rising curves; nearly all actives have a fitted effect of over 50% in size
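Recovery from NS1-induced slow growth read by OD600 in budding yeast switched to galactose assay medium (pH 6.0, -URA) at 1:100 dilution. Compound 23 nl per well; the matching strain lacking NS1 serves as control.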
A number is an active result; 0 = inactive; ? = inconclusive; - = no result given. This is a sample that favours compounds with a hit; in the whole collection about 21% have one here. Unless noted, calls follow the shape of the dose curve; as a rule, active = well fitted curve in the direction sought with a large enough effect; inconclusive = small, poorly fitted or top-dose-only effect, or another doubt; inactive = no such curve, though single readings can be large; an effect the other way counts as inactive or inconclusive.

SMILES | CHX counter | Pf growth 96h | Shiga inhibitor | Sm TGR inh | Pf growth 48h | NS1 inh
Cc1ccsc1C(=O)OCC(=O)N1CCOCC1 | 35 | 0 | 73 | 0 | 0 | 0
CCOc1ccccc1NC(=O)c1ccc2c(c1)C(=O)N(CC(C)C)C2=O | 0 | 0 | 0 | 0 | 0 | 0
COc1cc(/C=C(\C#N)c2nc3ccccc3[nH]2)cc(Br)c1OCc1ccccc1 | 12 | 0 | 0 | 0 | 2.9µM | 0
O=C(C1CCCN(S(=O)(=O)c2cccc3nsnc23)C1)N1CCN(c2ccccc2F)CC1 (stereo not drawn) | - | - | - | 0 | - | -
CCn1cc(C(=O)O)c(=O)c2cnc(N3CCN(C(=S)Nc4ccc(F)cc4)CC3)nc21 | 0 | 0.93µM | 0 | 0 | ? | 0
O=C(CSc1nc2ccccc2c(=O)n1-c1ccccc1)NCc1ccc2c(c1)OCO2 | 0 | ? | 0 | 0 | ? | 0
COc1ccccc1C1c2ccc3ccccc3c2Oc2ncn(CCN(C)C)c(=N)c21 (stereo not drawn) | 0 | 2.3µM | 0 | 0 | 3.3µM | 0
CSCC[C@@H](C(=O)NCCCCCCCCCCC(=O)N1CCNCC1)n1cc(CCO)nn1 | - | 0 | - | ? | ? | -
Cc1cc(F)ccc1NC(=O)c1cc(S(=O)(=O)N2CCc3ccccc32)cn1C | 0 | 10.4µM | 0 | 0 | ? | 0
N#C/C(=C\c1ccc(C(=O)O)cc1)c1ccccn1 | 0 | 0 | 0 | 0 | 0 | -
Cc1nc(Nc2ccc(S(N)(=O)=O)cc2)sc1-c1ccccc1 | 31 | 0 | 0 | 0 | 0 | 0
COC(=O)CCC[N+](C)(C)C | - | 11µM | - | - | ? | -
C=C(C)COc1ccc(-c2nc(N)ncc2Oc2ccccc2OC)c(O)c1 | 0 | ? | 0 | 0 | ? | 0
O=C(CSc1nc2ccccc2c(=O)n1-c1ccccc1Cl)NCC1CCCO1 (stereo not drawn) | - | ? | - | 0 | ? | -
O=C(CCCCCn1c(=O)[nH]c2ccccc2c1=O)NCc1ccccc1 | - | - | - | 0 | - | -
CC(C)c1ccccc1NC(=O)COC(=O)Cc1c[nH]c2ccccc12 | 0 | 0 | 0 | 0 | 0 | 0
COc1cccc(-c2nc(=S)c3c(o2)CCCC3)c1 | 42.2 | 0 | 120.4 | 0 | 0 | 0
COc1cc(/C=C(/C(=O)c2cccs2)c2nc3ccccc3[nH]2)ccc1O | 66 | 1.2µM | 111 | 0 | 2.1µM | ?
O=c1cc(-c2ccc([N+](=O)[O-])cc2)nc2cc(-c3ccc(F)cc3)[nH]n12 | 0 | 0 | 0 | 0 | 0 | 0
O=C(CC12CC3CC(CC(C3)C1)C2)NC(=S)NCc1ccco1 | 0 | ? | 0 | 0 | 13.1µM | 0
O=C1CC(/C=C/c2ccccc2)=Nc2ccccc2N1 | 30 | 0 | 58 | 0 | 0 | 0
COc1ccc(OC)c(C2C=C(c3ccc(C)c(C)c3)Nc3nnnn32)c1 (stereo not drawn) | 0 | 0 | 0 | ? | 0 | 0
O=S(=O)(c1ccccc1)N1CCC(O)(CSc2ccc(F)cc2)CC1 | 0 | 0 | 0 | 0 | ? | -
COc1cc(NS(=O)(=O)c2ccc(NC(=S)NC(=O)c3sc4ccccc4c3Cl)cc2)nc(OC)n1 | 0 | 11.7µM | 0 | 0 | 0 | 0
Cc1ccc(NC(=O)Cn2nnc(C(=O)NCc3ccc4c(c3)OCO4)c2N)cc1Cl | - | - | - | 0 | - | -
SMILES | CHX counter | Pf growth 96h | Shiga inhibitor | Sm TGR inh | Pf growth 48h | NS1 inh
Cc1ccc(OCCC(=O)O)cc1 | 0 | 0 | 0 | 0 | 0 | 0
CCN1CCCc2cc(CN(CCN3CCOCC3)C(=S)Nc3ccc(OC)cc3)ccc21 | 0 | 5.86µM | 0 | 0 | 0 | -
CN(CCC1CCOCC1)C(=O)CC1C(=O)NCCN1Cc1c(F)cccc1Cl (stereo not drawn) | 0 | ? | 0 | 45µM | 0 | 0
O=S(=O)(NCc1c(Cl)cccc1Oc1ccccc1)c1ccc(F)cc1 | 0 | ? | 0 | 0 | 9.3µM | 0
O=C1Cc2cc(S(=O)(=O)Nc3cccc([N+](=O)[O-])c3)cc3c2N1CCC3 | 0 | 6.57µM | 0 | 0 | 0 | 0
CC(=O)C(C)Oc1ccc2c3c(c(=O)oc2c1)CCCCC3 (stereo not drawn) | 49.7 | - | 82.6 | 0 | 0 | 0
O=C(CCNS(=O)(=O)c1ccc2c(c1)CCN2C(=O)C1CC1)Nc1ccc(OC(F)(F)F)cc1 | - | - | - | 0 | - | -
CC(=O)C1=C(c2ccccc2)N(C(C)=O)n2c(C)nnc2S1 | 0 | 0 | 0 | 0 | 2.3µM | 0
O=C(C1=C(O)C(=O)N(CCc2ccccc2)C1c1ccncc1)c1cc2ccccc2o1 (stereo not drawn) | 0 | 0 | 0 | - | 0 | 0
CCOC(=O)c1[nH]c(CSc2nnnn2-c2ccccc2C)c(C(=O)OCC)c1C | 0 | ? | 0 | 0 | 10µM | 0
Cc1cc2oc(C(=O)Nc3ccc(S(N)(=O)=O)cc3)c(C)c2cc1Cl | 0 | 0 | 0 | 0 | 0 | 0
CCC(=O)Nc1cccc(NC(=O)c2ccc3c(c2)OCCO3)c1 | 50 | - | 56 | 0 | 0 | 0
